High-throughput results: PubChem BioAssay, National Center for Advancing Translational Sciences (NCATS)
IL-1B inflam inh: inflammasome signaling inhibition, IL-1 beta readout; hit rate 4.7% among 360,000; THP-1 LPS/ATP IL-1B secretion, AlphaLISA, 16 h; stronger effect = lower value; activity change, % at 57.5 µM; in the data active = activity change below about -50%; inconclusive = mostly about -30% to -49%
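THP-1 cells pretreated 1 hr with compounds (up to 57.5 uM final), then stimulated with LPS (250 ng/mL final) plus ATP (1.25 mM final); secreted IL-1B measured by AlphaLISA after 16 hr, decreased signal indicating inhibition.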
ALOX12 inh: ALOX12 (human) lipoxygenase inhibition; AID 1671190; hit rate 1.1% among 580,000; purified 12hLO, xylenol orange hydroperoxide absorbance; Potency, µM (series often up to 108 µM), for inactives: at the highest dose activity change, negative = inhibition, hits mostly inhibitors; P18054; also: potency is read from the fitted curve at half-maximal effect
Target sequence (P18054 whole entry, looked up): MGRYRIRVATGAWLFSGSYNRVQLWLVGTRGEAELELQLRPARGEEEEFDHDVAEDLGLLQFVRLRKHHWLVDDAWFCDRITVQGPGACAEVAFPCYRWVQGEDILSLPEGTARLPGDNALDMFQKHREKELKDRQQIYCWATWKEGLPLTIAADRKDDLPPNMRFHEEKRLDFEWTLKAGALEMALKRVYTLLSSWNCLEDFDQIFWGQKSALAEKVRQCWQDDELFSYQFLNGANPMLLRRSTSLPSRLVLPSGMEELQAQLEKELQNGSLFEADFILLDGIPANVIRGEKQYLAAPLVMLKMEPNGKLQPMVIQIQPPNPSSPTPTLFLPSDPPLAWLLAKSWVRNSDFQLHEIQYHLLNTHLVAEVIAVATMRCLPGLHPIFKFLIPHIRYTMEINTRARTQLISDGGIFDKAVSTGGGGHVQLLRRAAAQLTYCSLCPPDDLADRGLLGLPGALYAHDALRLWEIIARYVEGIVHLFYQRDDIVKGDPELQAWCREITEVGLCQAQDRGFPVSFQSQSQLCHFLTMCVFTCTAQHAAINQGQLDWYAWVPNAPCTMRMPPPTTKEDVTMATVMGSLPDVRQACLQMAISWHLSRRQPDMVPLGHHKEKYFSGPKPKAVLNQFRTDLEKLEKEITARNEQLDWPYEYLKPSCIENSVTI
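Hydroperoxide product was detected by ferrous iron/xylenol orange as the 573 to 405 nm absorbance ratio. Arachidonic acid at 40 uM (final) was turned over for 30 min at room temperature by 150 nM human 12hLO, pH 7.0 Hepes buffer, after 15 min compound preincubation.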
HT1080NT lethal: kills 2HG-producing HT-1080-NT fibrosarcoma cells. HT-1080-NT fibrosarcoma viability, CellTiter-Glo ATP luminescence, 48 h. Potency, µM (highest dose often 46.1 µM), without a hit: at the top dose activity, negative = less viability, actives largely listed as cytotoxic. hit rate 1.6% among 360,000. AID 686970;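 also: NT is the 2HG producing partner of a matched IDH1 knockdown line; potency is read from the fitted curve at half-maximal effect; 0% = DMSO-treated cells and -100% = media-only wells without cells; nearly all actives have a fitted effect of over 55% in size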
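Viability of the 2HG-overproducing fibrosarcoma line after 48 hours of compound exposure at 37 degrees C was determined by luminescence with CellTiter-Glo, and concentration-effect curves were then fitted and categorized.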
TDP1 cell noCPT: qHTS for Inhibitors of human tyrosyl-DNA phosphodiesterase 1 (TDP1): qHTS in cells in absence of CPT | DT40 Tdp1-/- hTDP1 cells, no CPT, ATP luminescence, 48 h | Potency, µM (top dose mostly 46.2 µM), for the others: at the top dose activity change, negative = growth inhibition, actives largely listed as inhibitors | hit rate 15% among 420,000; also: potency is read from the fitted curve at half-maximal effect; nearly all actives have a fitted effect of over 55% in size
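Chicken DT40 Tdp1-/- cells stably complemented with human TDP1 were seeded at 400 cells/well with DMSO in place of 20 nM camptothecin. After compound pinning, cells grew at least 48 hr at 37 °C; viability read by CellTiter-Glo luminescence.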
HT1080 IDH1KD tx: toxicity to HT-1080 IDH1 knockdown cells (counter line) | Potency, µM (series often up to 46.1 µM), inactives show at the highest dose activity, negative = toxicity, usual class: cytotoxic | HT-1080 IDH1 knockdown viability, ATP luminescence, 48 h | hit rate 2% among 360,000;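 also: potency is read from the fitted curve at half-maximal effect; 0% = DMSO wells and -100% = cell-free medium wells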
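% activity derives from luminescence (CellTiter-Glo), normalised to DMSO and no-cell wells. HT-1080-IDH1KD cells, 750/well, had 48 h compound exposure at 37 °C.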
TDP1 cell CPT: DT40-hTDP1 cell growth loss with CPT; hit rate 12% among 420,000; Potency, µM (top dose mostly 46.2 µM), for inactives: at the top dose activity change, negative = growth inhibition, usual class: inhibitors; chicken DT40 Tdp1-/-;hTDP1 cells + 20 nM CPT, ATP luminescence, 48 h; AID 686979; also: potency is read from the fitted curve at half-maximal effect; nearly all actives have a fitted effect of over 55% in size
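Cell growth measured by CellTiter-Glo luminescence after a minimum 48 h, 37 C compound exposure with 20 nM CPT in Tdp1-knockout DT40 cells stably expressing hTDP1, seeded 400/well; qHTS titration format.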
An asterisk follows results filed as active; i = inactive; ? = inconclusive; . = no result given; [ ] = dose if it differs, or a comment. Shown is part of a subset that was picked to be rich in hits. Unless noted, calls follow the shape of the dose curve; as a rule, active = well fitted curve in the direction sought with a large enough effect; inconclusive = small, poorly fitted or top-dose-only effect, or another doubt; inactive = no such curve, though single readings can be large; an effect the other way counts as inactive or inconclusive. Unless noted, % is scaled to controls: 0 for no effect and ±100 for the full control effect.

SMILES | IL-1B inflam inh | ALOX12 inh | HT1080NT lethal | TDP1 cell noCPT | HT1080 IDH1KD tx | TDP1 cell CPT
CN(Cc1ccccc1)C(=O)c1[nH]cnc1C(=O)NC1CCN(C(=O)OC(C)(C)C)CC1 | 15 | -1% | 0% | ? | 2% | 21µM*
Cc1cn2nc(-c3nc(C4CCCN(C(=O)c5ccccc5F)C4)no3)cc2c(=O)[nH]1 (stereo not drawn) | . | 84% | . | . | . | .
O=C(/C=C/c1ccc(OC(F)F)cc1)OCC(=O)N1CCN(C(=O)c2ccco2)CC1 | -2 | -20% | 12% | ? | 5% | ?
COc1ccc(S(=O)(=O)N2CCCC(C(=O)N3CCCCCC3)C2)cc1 (stereo not drawn) | 5 | . | 9% | 18µM* | 10% | ?
Cc1oc2ncn(CC(C)C)c(=O)c2c1C(=O)NCCc1ccccc1 | . | -25% | . | 16µM* | . | ?
Cc1ccc(C(=O)Nc2ccc(Nc3ccccc3)cc2)cc1C | -69* | 0% | -30% | 21µM* | ? | 21µM*
Cc1ccc(OCCC(=O)N(CCC(C)C)c2c(N)n(Cc3ccccc3)c(=O)[nH]c2=O)cc1 | -1 | . | -9% | 21µM* | -9% | -9%
COc1ccc(CNc2cc(C)nc3ccc(OC)cc23)cc1 | -93* | ? | ? | 21µM* | 15µM* | ?
O=C(N/N=C/c1sc(N2CCOCC2)nc1-c1ccccc1)c1cccc(S(=O)(=O)N2CCCC2)c1 | 56 | -13% | -4% | 4.6µM* | ? | 2.6µM*
C=CCN(Cc1ccc(F)cc1)C(=O)C(C)Oc1ccccc1OC (stereo not drawn) | . | 13% | . | . | . | .
CO[C@H]1C=CO[C@@]2(C)Oc3c(C)c(O)c4c(O)c(c(/C=N/N5CCN(C6CCCC6)CC5)c(O)c4c3C2=O)NC(=O)/C(C)=C\C=C[C@H](C)[C@H](O)[C@@H](C)[C@@H](O)[C@@H](C)[C@H](OC(C)=O)[C@@H]1C | . | . | . | 2.7µM* | . | 4.7µM*
COc1ccccc1CNC(=O)C1CCCN(C(=O)c2cnn(-c3ccc(F)cc3)c2-n2cccc2)C1 (stereo not drawn) | . | 0% | . | . | . | .
COc1cccc(NC(=O)Cn2c(=O)n(-c3ccc(C)cc3)c(=O)c3ccc(C(=O)NCc4ccco4)cc32)c1 | . | -27% | . | ? | . | 16µM*
CCOC(=O)c1ccc(NC(=O)C(CC)Sc2nnc3c4ccccc4n(C)c3n2)cc1 (stereo not drawn) | . | -12% | . | 18µM* | . | 16µM*
Cc1ccc2[nH]c(CSc3ccccc3)cc(=O)c2c1 | 10 | 0% | -14% | 16µM* | -7% | 18µM*
CN(Cc1ccccc1)C(=O)C[C@@H]1c2nc(NC(=O)c3c(F)cccc3F)sc2C[C@@H]2[C@](C)(CO)[C@H](O)CC[C@]21C | . | 5% | . | . | . | .
COc1ccc(Cl)cc1Cn1c(C)c(C(=O)NCc2cccc(Cl)c2)sc1=O | 0 | 5% | -3% | ? | -1% | 15µM*
CCOC(=O)c1c(-c2ccc(C)o2)csc1N | -11 | ? | 0% | -7% | -1% | -7%
COc1ccc(F)cc1-c1cccc(C(=O)O)c1 | . | 13%[12.5 µM] | . | . | . | .
CCCCCCN1CC(O)=C(c2ccccc2)C1=N | 10 | ? | 10% | -1% | 12% | -4%
O=C1CC(c2cccc(Cl)c2)c2cc3c(cc2N1)CCC3 (stereo not drawn) | 37 | ? | 7.1µM* | 2.9µM* | ? | 4.6µM*
CCOC(=O)c1sc(N)c(C(=O)OC)c1C | 1 | -6% | 26% | -5% | 19% | -1%
